# Screens deposited in PubChem by National Center for Advancing Translational Sciences (NCATS).
# Only some compounds are listed: those with a hit (about 10% of all), similar ones and a draw of the others.
# HP1b binding inh – HTS for Inhibitors of HP1-beta Chromodomain Interactions with Methylated Histone Tails | Chromobox protein homolog 1 (Homo sapiens), P83916 | AlphaScreen HP1-beta / biotin-H3K9me3 peptide binding | Potency, µM (titrated, usually from 114 µM), inactives show at the highest dose activity change, negative = inhibition, most hits filed as inhibitors | 390,000 compounds, 0.56% hits; further: potency means the concentration at half of the fitted maximal effect; nearly all actives have a fitted effect of over 70% in size
# Target sequence (P83916 whole entry, looked up): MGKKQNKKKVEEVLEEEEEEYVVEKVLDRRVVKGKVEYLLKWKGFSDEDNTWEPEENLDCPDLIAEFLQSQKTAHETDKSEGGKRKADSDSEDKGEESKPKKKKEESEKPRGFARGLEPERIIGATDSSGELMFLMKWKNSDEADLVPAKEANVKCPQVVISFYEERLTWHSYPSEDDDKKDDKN
#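 AlphaScreen: HP1-beta (50 nM) preformed 30 min with biotin-H3(1-18)K9me3 peptide (50 nM) in PBS pH 7.4, 0.01% Tween-20. Compound added for 30 min at RT, then streptavidin donor/nickel chelate acceptor beads (10 ug/mL) for 30 min.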
# BAZ2B inh – qHTS Assay for Inhibitors of BAZ2B. 360,000 compounds, 4.4% hits. AID 504333, 2011. Bromodomain adjacent to zinc finger domain protein 2B (Homo sapiens), Q9UIF8. AlphaScreen BAZ2B-H3K14Ac peptide displacement. Potency, µM (highest dose often 114 µM), without a hit: at the highest dose activity change, negative = inhibition, usual class: inhibitors; further: potency means the concentration at half of the fitted maximal effect; on the % scale 0 is the no-effect control and ±100 the full control effect; nearly all actives have a fitted effect of over 60% in size
#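 BAZ2B (50 nM) with biotin-H3(5-23)K14Ac peptide (50 nM) in PBS pH 7.4, 0.01% Tween-20, preformed 30 min, then compound 30 min at room temperature; top concentration 110uM. AlphaScreen streptavidin donor/nickel chelate acceptor beads (10 ug/mL final), 20 min dark, signal read.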
# CtBP-E1A inh – qHTS Assay for Inhibitors of the CtBP/E1A Interaction; CtBP / adenovirus E1A interaction (AlphaScreen); AlphaScreen GST-E1A/His-CtBP binding, 1536-well; stronger effect = lower value; activity change, % (no concentration beside the values); 340,000 compounds, 0.49% hits; AID 651724, 2012; in the data active means activity change below about -65%; inconclusive means mostly about -30% to -63%; further: on the % scale 0 is the no-effect control and ±100 the full control effect
#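 GST-E1A and His-tagged CtBP (125 nM each as 5X stock) were preincubated with pin-transferred compound for 2 h at 37 °C in the dark, then glutathione donor and nickel acceptor beads were added for 1 h before AlphaScreen reading.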
# G9a inh – qHTS Assay for Inhibitors of Histone Lysine Methyltransferase G9a | Histone-lysine N-methyltransferase EHMT2 (Homo sapiens), Q96KQ7 | G9a H3K9 monomethylation, AlphaScreen, 2 h | Potency, µM (doses to about 102 µM), for the others: at the top dose activity, negative = inhibition, actives largely listed as inhibitors | 350,000 compounds, 8.8% hits | AID 504332, 2011; further: potency means the concentration at half of the fitted maximal effect; on the % scale 0 is the no-effect control and ±100 the full control effect; nearly all actives have a fitted effect of over 75% in size
# Target sequence (Q96KQ7 913-1193 limits assumed): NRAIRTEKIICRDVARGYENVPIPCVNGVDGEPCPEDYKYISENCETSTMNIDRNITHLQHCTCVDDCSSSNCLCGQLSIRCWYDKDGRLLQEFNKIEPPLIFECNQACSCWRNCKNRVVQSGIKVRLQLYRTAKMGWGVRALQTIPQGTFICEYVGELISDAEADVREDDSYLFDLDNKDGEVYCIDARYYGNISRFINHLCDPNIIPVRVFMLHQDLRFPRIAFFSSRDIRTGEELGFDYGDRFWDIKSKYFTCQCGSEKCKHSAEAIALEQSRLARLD
#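 Chemiluminescent proximity detection of H3K9 monomethylation, read after 10 min bead incubation in the dark. Reaction: 20 nM G9a, 500 nM biotin-H3K9 peptide, 20 uM SAM cofactor, 2 h, room temperature, following 15 min enzyme-compound preincubation.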
# Six1-Eya2 inh – qHTS Assay for Inhibitors of the Six1/Eya2 Interaction. Homeobox protein SIX1 (Homo sapiens) + Protein phosphatase EYA2 (Homo sapiens), …. AlphaScreen GST-Six1/His-Eya2 binding, biochemical; stronger effect = lower value. activity change, % (no concentration beside the values). 360,000 compounds, 0.56% hits. AID 651725, 2012; in the data active means activity change below about -65%; inconclusive means mostly about -30% to -63%; further: on the % scale 0 is the no-effect control and ±100 the full control effect
#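 Six1/Eya2 binding was read as AlphaScreen signal after compounds were pinned into GST-Six1 plus His-tagged Eya2 (5X stock 250/500 nM) in pH 8.0 Tris/NaCl/TCEP buffer, beads added, then incubated 1 h, 37 C, dark.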
# JMJD2A Tudor – qHTS Assay for Inhibitors of JMJD2A-Tudor Domain; AlphaScreen JMJD2A-Tudor / H3K4me3 peptide binding; Potency, µM (highest dose often 114 µM), for the others: at the highest dose activity change, negative = inhibition, usual class: inhibitors; 390,000 compounds, 4.4% hits; AID 504339, 2011; further: potency means the concentration at half of the fitted maximal effect; on the % scale 0 is the no-effect control and ±100 the full control effect; nearly all actives have a fitted effect of over 50% in size
# The depositor's hits bear a star; ? = inconclusive; . = not tested or not shown; [ ] = remark or other dose. Unless noted, the call rests on the fitted dose curve; in most records, active means well fitted inhibition curve with a large enough effect; inconclusive means small, poorly fitted or top-dose-only effect; inactive means no such curve, though single readings can be large or run the other way.
SMILES,HP1b binding inh,BAZ2B inh,CtBP-E1A inh,G9a inh,Six1-Eya2 inh,JMJD2A Tudor
COc1cc(OC)cc(-c2ncc3ccccn23)c1,?,31.6µM*,-2.4,7.94µM*,-6.2,2.82µM*
CCOC(=O)c1cc(-c2ccc(OC(F)F)cc2)nc2nc(SC)[nH]c(=O)c12,33.0%,-1.8%,6.0,44.7µM*,-2.6,-16.8%
COc1ccc(NC(=O)N2CCC(c3nc4ccccc4[nH]3)CC2)cc1,46.4%,2.5%,8.6,39.8µM*,5.7,0.7%
Cn1c(SCC(=O)Nc2nncs2)nnc1C1CC1,-34.2%,50.1µM*,-9.5,.,-17.2,56.2µM*
CCCOc1ccc(C2/C(=C(/O)c3ccccc3)C(=O)C(=O)N2CCCN(C)C)cc1OC (centres undefined),55.2%,.,2.3,.,-0.5,-9.9%
N#Cc1c(-c2cccnc2)c2c([nH]c1=S)CCCC2,?,-6.4%,-2.0,0.708µM*,-0.5,1.41µM*
CCCCOc1cccc(C(=O)N(Cc2ccc(N(C)C)cc2)C2CCS(=O)(=O)C2)c1 (centres undefined),?,-19.0%,.,27.6%[59 µM],.,56.2µM*
O=C1/C(=C/c2ccccn2)SC(=S)N1NS(=O)(=O)c1ccccc1,-4.2%,-20.4%,.,?,-5.0,-31.9%
CCOc1ccc(NC(=O)c2cnccn2)cc1,21.9%,-1.2%,-8.3,-3.4%[59 µM],4.2,17.3%
O=C1CSC(=Nc2cccc([N+](=O)[O-])c2)N1,45.3%,?,.,?,0.3,-5.4%
CCn1cc(CN2CCC(n3nccc3NC(=O)c3ccc(OC)cc3)CC2)cn1,27.0%,1.7%,-2.5,5.7%,5.7,-20.3%
Cc1cccc(C(=O)OCCN2CCOCC2)c1,35.9%,12.8%[0.457 µM],7.8,.,-0.9,-4.1%
COCCNC(=O)CCCn1c(SCC(=O)Nc2cccc(C)c2)nc2c(sc3ccccc32)c1=O,41.4%,?,.,1.1%[59 µM],.,2.0%
Cc1c(Nc2cc(N3CCOCC3)c3nonc3c2[N+](=O)[O-])c(=O)n(-c2ccccc2)n1C,.,-18.7%,.,?,.,.
Cc1cccc(NC(=O)CSc2nc(-c3cccs3)cc(C(F)(F)F)c2C#N)c1C,52.9%,14.1%,.,29.8%[59 µM],.,1.6%
O=C1COc2cc(S(=O)(=O)CCC(=O)N3CCN(c4cccc(Cl)c4)CC3)c(Cl)cc2N1,29.9%,-1.8%,.,-3.4%[59 µM],.,-8.2%
CN(C)c1ccc(N=Nc2ccccc2C(=O)OCC(=O)NC2CCCC2)cc1,-86.5%,12.6µM*,-65.8*,11.2µM*,-70.7*,31.6µM*
N#C/C(=C\c1ccccc1)C(=O)Nc1cc(S(=O)(=O)N2CCOCC2)ccc1N1CCCC1,-6.7%,-9.3%,-0.3,44.7µM*,-9.7,-34.3%
CCOC(=O)Cc1nnc(NC(=O)C(CC)Sc2nncn2C)s1 (centres undefined),24.2%,?,-3.4,8.6%[59 µM],6.3,-14.5%
CCOC(=O)C1=C(COC(=O)CCOc2ccccc2)NC(=O)NC1C (centres undefined),-13.0%,32.4%,-11.9,27.4%[12.7 µM],?,100µM*
Cc1c2cc(O)c(=O)cc-2oc2cc(O)c(O)cc12,0.708µM*,4.47µM*,-93.8*,7.94µM*,-88.9*,1.41µM*
CSc1nc(-c2ccco2)cc(C(F)(F)F)c1C#N,-7.1%,13.1%,9.5,25.1µM*,5.6,-2.4%[57.1 µM]
COC(=O)c1ccc(-n2c(C)cc(/C=N/n3cnnc3)c2C)cc1,17.8%,?,-12.4,56.2µM*,3.2,15.8%[11.4 µM]
Cc1ccc(S(=O)(=O)CNC(=S)c2cccc(C)c2)cc1,?,-7.2%,3.7,10µM*,0.9,-31.4%
Cc1ccccc1-c1noc(-c2ccc(N3CCN(C)CC3)c([N+](=O)[O-])c2)n1,-7.1%,-11.5%,.,-8.5%[59 µM],.,-14.9%
SMILES,HP1b binding inh,BAZ2B inh,CtBP-E1A inh,G9a inh,Six1-Eya2 inh,JMJD2A Tudor
COc1ccccc1-c1nnc2sc(-c3cnccn3)nn12,-2.0%,-37.6%,-23.6,?,-5.7,50.1µM*
N#Cc1c2ccc(O)cc2n2ccccc12,84.7%,19.5%,?,3.98µM*,?,35.8%
C[C@H]1c2cccc(O)c2C(O)=C2C(=O)[C@]3(O)C(O)=C(C(N)=O)C(=O)C(N(C)C)[C@@H]3[C@@H](O)C21 (some centres undefined),.,.,.,3.16µM*,.,.
O=C(C[n+]1ccc(Cc2ccccc2)cc1)Nc1ccccc1,-11.6%,-14.0%,7.8,-37.5%,7.7,-8.9%
Cc1ccc(-c2c[n+](CC(=O)Nc3ccc(C)cc3C)c3n2CCC3)cc1,6.8%,-7.6%,-9.7,3.5%,-1.6,-9.3%
O=C(Nc1ccc(Cl)c(C(=O)N2CCOCC2)c1)c1ccccc1,31.7%,0.7%,-1.3,44.7µM*,5.5,-3.9%
CC(=O)Nc1cccc(OCCCNS(=O)(=O)c2ccc(F)cc2)c1,20.9%,-1.8%,.,10.2%,-2.5,-0.7%
CCOC(=O)/C=C/S(=O)(=O)c1ccc(NC(C)=O)cc1,-0.5%,15.5%,-6.0,25.1µM*,3.5,-23.3%
Cc1ccc(-c2nc(S(=O)(=O)c3ccc(C)cc3)c(SCC(=O)NCC3CCCO3)o2)cc1 (centres undefined),18.7%,-1.9%,4.1,44.7µM*,-3.4,-3.6%
CCCSc1nnc2c(n1)OC(c1ccc(OCC(=O)O)cc1)Nc1ccccc1-2 (centres undefined),12.8%,-16.9%,.,-22.0%[59 µM],.,-28.0%
COc1cccc(-c2ncc3ccccn23)c1,15.8µM*,35.5µM*,-0.8,7.08µM*,-14.0,3.55µM*
C=CCOc1cccc(C2C(C(=O)c3ccco3)=C(O)C(=O)N2CCN2CCOCC2)c1 (centres undefined),48.2%,?,-1.4,-26.8%[12.7 µM],-3.0,?
CCOc1ccc(OCC)c(NC(=O)c2csc3c2CCCC3)c1,15.2%,-2.3%,.,-25.6%[59 µM],.,-6.2%
CCCCn1c(=O)[nH]c2nc3cc(N)ccc3nc2c1=O,6.9%,?,-19.8,3.55µM*,?,-25.1%
S=c1[nH]nc(-c2cccc(Cl)c2)n1CCN1CCCCC1,-7.4%,6.6%,1.5,?,-1.0,-35.5%[57.1 µM]
CCCCCN(C(=O)CCC(=O)OCC(=O)NCc1cccc(OC)c1)c1c(N)n(CCCC)c(=O)[nH]c1=O,27.8%,-12.9%,2.2,12.2%,-0.6,-2.9%
Clc1ccc(Cn2c(/C=C/c3ccco3)nc3ccccc32)cc1,?,56.2µM*,12.7,3.16µM*,2.4,-26.5%
CC(C)(C)C1CCC(=NNC(=O)C(=O)NCc2cccnc2)CC1 (centres undefined),26.5%,?,-2.6,?,10.0,-13.8%
COc1ccc(C(=S)Nc2ccc(C)cc2)cc1,?,-4.1%,-5.8,10µM*,0.0,-24.8%
COc1ccc2c(c1)C(=O)[C@@H](OC(=O)NCc1ccc3c(c1)OCO3)[C@H](c1ccc(OC)c(Br)c1)O2,.,-32.0%,.,-10.1%,.,.
CCOC(=O)c1c(-c2ccccc2)c(C(C)=O)c(=O)n(C)c1C,45.6%,7.5%,0.8,2.9%,9.0,-19.0%
